Assay in all cases: NCI-60 one-dose screen, 48 h (100 = growth as untreated, 0 = no growth, -100 = all killed)
One test concerns HT29 colon. The settings on record: 10 µM unless noted.
Another test deals with SNB-75 CNS. The settings on record: 10 µM unless noted.
The test system of a further test is SNB-19 CNS. The note with it: 10 µM unless noted.
The subject of the next test is U251 CNS. The settings on record: 10 µM unless noted.
Another test deals with PC-3 prostate. The settings on record: 10 µM unless noted.
Another test relates to SK-MEL-5 melanoma. The note with it: 10 µM unless noted.
A further test concerns UACC-62 melanoma. The note with it: 10 µM unless noted.
The test system of the next test is LOX IMVI melanoma. The note with it: 10 µM unless noted.
The subject of a further test is SK-MEL-28 melanoma. The note with it: 10 µM.
Another test relates to SK-MEL-2 melanoma. The note with it: 10 µM unless noted.
For a further test, the system named is EKVX NSCLC. The settings on record: 10 µM unless noted.
A further test relates to SN12C renal. The settings on record: 10 µM unless noted.
The next test concerns UO-31 renal. The note with it: 10 µM unless noted.
The next test has as its system TK-10 renal. The note with it: 10 µM unless noted.
A further test concerns ACHN renal. The note with it: 10 µM unless noted.
In another test the test system is CAKI-1 renal. The note with it: 10 µM unless noted.
The subject of another test is A498 renal. The note with it: 10 µM unless noted.
The test system of the next test is CCRF-CEM leukemia. The note with it: 10 µM unless noted.
Another test has as its system MOLT-4 leukemia. The note with it: 10 µM unless noted.
A further test concerns SR leukemia. The settings on record: 10 µM unless noted.

About 83,000 compounds went through this panel and 20% of them were active in at least one assay; those are over-represented in the sample as a whole.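 For each line, cells grew in 96-well plates with the test compound present at a single concentration for 48 hours.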 Values without a mark were called inactive. Activity calls are given as the source filed them. The calls were made as follows: active = growth percent below 10; inactive = the rest.

Turning to `COc1ccc2sc3c(NCCCN)nc4ccccc4c3c(=O)c2c1`, the growth in the test with HT29 colon was -47.8% (active); in the test with SNB-75 CNS, 48.3%; in the test on SNB-19 CNS, 69.6%; in the test on U251 CNS, -58.1% (active); in the test with PC-3 prostate it was 48.8%; in the test with SK-MEL-5 melanoma, 84.3%. In addition, the growth is 61% in the test on UACC-62 melanoma; -87.2% (active) with LOX IMVI melanoma; 84.8% in the test with SK-MEL-28 melanoma; 96.2% with SK-MEL-2 melanoma; 57.5% with EKVX NSCLC; 81.3% in the test with SN12C renal. For the same compound, the growth in the test on UO-31 renal is 67.1%; with TK-10 renal, 74.8%; with ACHN renal, 48.7%; in the test with CAKI-1 renal, 73%; in the test with A498 renal, 49.8%; with CCRF-CEM leukemia, 0.782% (active). In addition, the growth is -17.3% (active) in the test with MOLT-4 leukemia and 2.94% (active) in the test on SR leukemia.
Regarding `O=C1/C(=C\c2ccc[nH]2)c2ccccc2N1c1ccccc1`, the growth is 105% in the test with HT29 colon; 84.7% in the test on SNB-75 CNS; 92.2% in the test on SNB-19 CNS; 99.3% in the test with U251 CNS; 90.9% with PC-3 prostate; 90.5% with SK-MEL-5 melanoma. In addition, the growth was 77% in the test on UACC-62 melanoma; 96.4% in the test with LOX IMVI melanoma; 96.7% in the test with SK-MEL-28 melanoma; 106% in the test on SK-MEL-2 melanoma; 47.7% in the test with EKVX NSCLC; 89.1% with SN12C renal. Moreover, the growth with UO-31 renal was 93.2%; in the test with TK-10 renal, 102%; with ACHN renal, 92.2%; in the test with CAKI-1 renal, 92%; in the test on A498 renal, 101%; in the test on CCRF-CEM leukemia, 99.2%. Besides, the growth in the test with MOLT-4 leukemia is 102%; in the test on SR leukemia, 139%.
`COC(=O)/C(CCC=C(C)C)=C1\[C@@H](OC(C)=O)C[C@@]2(C)[C@H]1C[C@@H](O)[C@H]1[C@@]3(C)CC[C@H](NCCO)[C@@H](C)[C@@H]3CC[C@@]12C`: the growth in the test with HT29 colon was 104%; in the test with SNB-75 CNS, 100%; in the test with SNB-19 CNS, 98.4%; in the test with U251 CNS, 103%; with PC-3 prostate, 102%; in the test with SK-MEL-5 melanoma it was 102%. Also, the growth was 98% in the test on UACC-62 melanoma; 94.2% in the test with LOX IMVI melanoma; 106% in the test with SK-MEL-28 melanoma; 109% in the test on SK-MEL-2 melanoma; 99.6% in the test with EKVX NSCLC; 105% in the test with SN12C renal. Also, the growth was 78.9% in the test with UO-31 renal; 115% in the test on TK-10 renal; 97.3% in the test with ACHN renal; 91% with CAKI-1 renal; 101% in the test with A498 renal; 101% with CCRF-CEM leukemia. For the same compound, the growth in the test with MOLT-4 leukemia is 96.7%; in the test on SR leukemia, 98.3%.
As to `NCCOc1ncccc1/C=C1\c2ccccc2-c2ccc(F)cc21`, the growth is 13% in the test on HT29 colon; 15.7% in the test with SNB-75 CNS; 16% in the test on SNB-19 CNS; 8.04% (active) in the test with U251 CNS; 42.5% in the test on PC-3 prostate; 25.1% with SK-MEL-5 melanoma. In addition, the growth is 34.8% in the test on UACC-62 melanoma; -11.5% (active) in the test with LOX IMVI melanoma; 70.2% in the test with SK-MEL-28 melanoma; 112% in the test with SK-MEL-2 melanoma; 51.9% in the test with EKVX NSCLC; 2.42% (active) in the test on SN12C renal. Besides, the growth in the test with UO-31 renal is -17.5% (active); with TK-10 renal it was 22.4%; in the test on ACHN renal it was -20.8% (active); with CAKI-1 renal it was 12.8%; in the test with A498 renal it was 18.9%; with CCRF-CEM leukemia it was 6.8% (active). Also, the growth is 2.25% (active) with MOLT-4 leukemia and 9% (active) in the test with SR leukemia.
For `Nc1nc(-c2ccccc2Br)nn1-c1nc2ccccc2s1`, the growth in the test on HT29 colon was 101%; with SNB-75 CNS, 96.7%; in the test with SNB-19 CNS, 97.2%; in the test on U251 CNS, 107%; with PC-3 prostate, 103%; with SK-MEL-5 melanoma, 104%. For the same compound, the growth is 96.6% in the test on UACC-62 melanoma; 106% with LOX IMVI melanoma; 103% with SK-MEL-28 melanoma; 96.7% in the test on SK-MEL-2 melanoma; 92.2% in the test with EKVX NSCLC; 100% with SN12C renal. For the same compound, the growth was 105% with UO-31 renal; 118% in the test with TK-10 renal; 98.3% in the test with ACHN renal; 97.2% in the test on CAKI-1 renal; 101% with A498 renal; 101% in the test with CCRF-CEM leukemia. In addition, the growth is 88.3% with MOLT-4 leukemia and 81.5% in the test with SR leukemia.
Regarding `COC(=O)/C(CCC=C(C)C)=C1\[C@@H](OC(C)=O)C[C@@]2(C)[C@H]1CC(=O)N[C@H]1[C@@]3(C)CCNC(=O)[C@@H](C)[C@@H]3CC[C@@]12C`, the growth was 102% with HT29 colon; 96.2% in the test with SNB-75 CNS; 98.6% in the test on SNB-19 CNS; 102% in the test on U251 CNS; 97.8% in the test with PC-3 prostate; 95.4% in the test on SK-MEL-5 melanoma. Moreover, the growth is 96.3% in the test on UACC-62 melanoma; 97.9% with LOX IMVI melanoma; 106% in the test with SK-MEL-28 melanoma; 106% with SK-MEL-2 melanoma; 98% in the test with EKVX NSCLC; 98.9% with SN12C renal. Further, the growth in the test with UO-31 renal was 81.9%; with TK-10 renal it was 99.5%; in the test with ACHN renal, 101%; in the test with CAKI-1 renal it was 95.5%; with A498 renal, 109%; with CCRF-CEM leukemia it was 104%. Besides, the growth with MOLT-4 leukemia was 99.5%; in the test on SR leukemia, 103%.
Consider `CCOC(=O)c1sc(-c2ccc(OS(=O)(=O)C[C@]34CCC(CC3=O)C4(C)C)c(C=O)c2)nc1C`, for which the growth with HT29 colon is 6.26% (active); in the test on SNB-75 CNS, -2.85% (active); in the test on SNB-19 CNS, 18%; in the test on U251 CNS, -9.73% (active); with PC-3 prostate it was 25.8%; in the test with SK-MEL-5 melanoma it was 16.8%. Besides, the growth in the test with UACC-62 melanoma is 25%; with LOX IMVI melanoma, -32.1% (active); with SK-MEL-28 melanoma, 52.6%; with SK-MEL-2 melanoma, 12.8%; with EKVX NSCLC it was 36.5%; in the test with SN12C renal it was 28.7%. In addition, the growth is 29% in the test with UO-31 renal; 5.83% (active) with TK-10 renal; 39.8% with ACHN renal; 0.933% (active) with CAKI-1 renal; -2.42% (active) in the test on A498 renal; 11.7% in the test on CCRF-CEM leukemia. For the same compound, the figures for the growth in the test on MOLT-4 leukemia and in the test with SR leukemia were 4.72% (active) and 21.2%, respectively.

Values taken from PubChem BioAssay (NCI).
